Imprint erasure: genomic imprint erasure induction. mouse ES Peg3-LacZ reporter, beta-gal luminescence, 40 h. Potency, µM (titrated, usually from 60.7 µM), for inactives: top-dose activity change, positive = activation, usual class: activators. 110,000 compounds, 0.02% hits
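Readout: BetaGlo luminescence (5 min, room temp) for LacZ from the normally silent maternal Peg3 allele in female Peg3LacZ-Neo ES cells. Cells 300/well, 40 h, 37C, 5% CO2. Data normalized per plate to negative controls.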
p53ts 39C kill: cytotoxicity in p53ts cells at nonpermissive temperature; H1299-p53A138V viability at 39C, ATP luminescence, 24 h; Potency, µM (titrated, usually from 46.1 µM), without a hit: top-dose activity change, negative = cell killing, actives largely listed as cytotoxic; 130,000 compounds, 1.5% hits; AID 902; note: % is set by controls: 0 for no effect and ±100 for the full control effect; nearly all actives have a fitted effect of over 55% in size
p53ts 32C tox: p53ts cell cytotoxicity, permissive temperature | Potency, µM (series often up to 46.1 µM), for inactives: at the highest dose activity change, negative = cytotoxicity, hits mostly cytotoxic | 130,000 compounds, 0.93% hits | AID 924 | H1299-p53A138V at 32C, ATP luminescence viability, 24 h;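 note: 0% = DMSO and -100% = full killing by reference compound; nearly all actives have a fitted effect of over 55% in size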
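Cells: H1299 p53ts (A138V), 600/well, pre-incubated 16–30 h at 37C. Cpd up to 46 uM, 24 h, 32C. Readout: ATPlite luminescence, 20 min RT. Normalization: DMSO vs tamoxifen 100 uM. AC50 by Hill equation.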
Starred values were filed as active, the others as inactive; u = inconclusive; x = no result given; [ ] = dose if it differs, or a comment. Rows were chosen to be rich in hits. Some 1.6% of all compounds tested hit in one or more screens of this group. Calls come from the whole dose curve; as a rule, active = well fitted curve in the direction sought with a large enough effect; inconclusive = small, poorly fitted or top-dose-only effect, or another doubt; inactive = no such curve, though single readings can be large; an effect the other way counts as inactive or inconclusive. Potency is the fitted concentration of half-maximal effect.

SMILES	Imprint erasure	p53ts 39C kill	p53ts 32C tox
O=C(NCc1ccc2c(c1)OCO2)c1ccccn1	-37%	4%	-8%
CCC(C(=O)Nc1cccc(C#N)c1)n1c(=O)c(-c2ccccc2NC(C)=O)nc2ccccc21 (centres undefined)	-13%[10.9 µM]	-10%	-10%
Cc1cc(NC(=O)CCCS(=O)(=O)c2nc(-c3cccs3)cc(C(F)(F)F)n2)no1	-31%	u	u
Cc1ccccc1-c1ccc2ncnc(N3CCNCC3)c2c1	-22%	16%	21%
CCOC(=O)c1ccccc1NC(=O)CSc1nc2ccccc2o1	-70%	-17%	-4%
Cc1cccc(NC(=O)c2nc(S(C)(=O)=O)ncc2Cl)c1	-42%[10.9 µM]	u	u
Nc1nc(Nc2cccc(F)c2)nc2ccccc12	-86%	13µM*	u
Cc1ccc(-n2nnc(-c3nsc(NC(=O)c4cccc(Cl)c4)n3)c2C)cc1C	-8%[10.9 µM]	1%	2%
C=CCc1c(C)nc2nc(SCC(=O)Nc3ccccc3CC)nn2c1C	-13%[10.9 µM]	-17%	-5%
O=C(O)c1cccc(COc2ccc(CO)cc2Cl)c1	-93%	4µM*	5µM*
Cc1cc(C(=O)Cn2nnc3ccccc3c2=O)c(C)n1Cc1cccs1	-30%	13µM*	16µM*
O=C(Nc1ccc2oc(-c3cc(Br)ccc3Cl)nc2c1)c1cc2ccccc2o1	-2%[10.9 µM]	5µM*	u
Cc1ccc(NC(=O)c2ccc(NC(=O)N3CCSc4ncccc43)cc2)c(C)c1	-11%[10.9 µM]	-20%	-2%
CCCN1C(=O)C2(c3ccccc31)c1c(oc3cc(C)c(C)cc3c1=O)C(=O)N2CCCOC (centres undefined)	-14%[10.9 µM]	10%	2%
CC(C)(C)c1cc(O)c(C(C)(C)C)cc1O	-10%	3%	-18%
COCCNC(=O)CCCN1C(=O)CCn2nc(-c3cccn3C)cc21	-10%[10.9 µM]	-21%	-15%
O=C(/C=C/c1ccc(O)c(O)c1)OC1C[C@](O)(C(=O)O)C[C@@H](O)[C@H]1O (some centres undefined)	-3%	8%	4%[1.84 µM]
CCCC[C@H](CC)CN=C(N)NC(N)=NCCCCCCN=C(N)NC(N)=NC[C@@H](CC)CCCC	-26%[16.8 µM]	13µM*	-21%[20.6 µM]
Cc1cccc(-c2nc(SCc3cc(=O)c4c(C)cc(C)cc4[nH]3)n[nH]2)c1	13%[10.9 µM]	20µM*	u
Fc1ccc([C@H]2CCNC[C@H]2COc2ccc3c(c2)OCO3)cc1	-33%	10µM*	32µM*
COc1ccc(-c2nc3ccccc3n2Cc2ccc(C(C)C)cc2)cc1	-16%[10.9 µM]	18µM*	28%
Cc1ccc(-n2c(SCC(=O)Nc3cc(C)on3)nc3c(c2=O)SC(C)C3)cc1 (centres undefined)	-45%	u	10µM*
Cc1cc(C)c2c(=O)cc(CSc3n[nH]c(C)n3)[nH]c2c1	4%[10.9 µM]	5%	16%
CC(C)(C)c1ccc(OCC(=O)NCC2(N3CCOCC3)CCCCC2)cc1	-11%[10.9 µM]	16µM*	u
COc1ccc(-c2nnc(-c3ccc(N)cc3)o2)cc1	-49%	u	u
SMILES	Imprint erasure	p53ts 39C kill	p53ts 32C tox
COc1ccc(CNC(=O)c2ccc3c(c2)nc2n3CCCCC2)cc1	5%[10.9 µM]	u	-26%
COC(=O)CNC(=O)Nc1cc(C(=O)NCc2ccc(C)cc2)ccc1N1CCCC1	-7%[10.9 µM]	-14%	-3%
CC(=O)N1CCC2(CC1)CCN(c1cccc(-c3ccccc3)c1)CC2	x	-24%	-9%
CCOc1ccccc1N1CC(c2nc3ccccc3n2CCOc2ccc(C(C)(C)C)cc2)CC1=O (centres undefined)	-11%[10.9 µM]	13µM*	u
O=C(NCc1ccc2c(c1)CCN2C(=O)c1ccc(F)cc1)c1cc2ccccc2[nH]1	-10%[10.9 µM]	0%	8%
CN(C)c1ccc(-c2cncnc2NCc2ccccc2)cc1	-18%	-10%	14%
CC1(C)CCCC(C)(C)N1CC(O)COCCOc1ccc(Br)cc1 (centres undefined)	x	4.5µM*	u
O=C(CCC1N=C2c3ccccc3N=C(SCc3ccc(F)cc3)N2C1=O)NC1CCCCC1 (centres undefined)	24%[10.9 µM]	-10%	4%
O=C(COc1ccccc1C(=O)c1cnn(-c2ccccc2)c1)Nc1ccccc1	x	u	11µM*
CCOC(=O)c1c(-c2ccc(C)cc2)csc1NC(=O)c1cc(=O)c2cc(C)cc(C)c2o1	-7%[10.9 µM]	2%	-1%
Cc1cc(C)cc(NC(=O)CCS(=O)(=O)c2cccc3nsnc23)c1	2%[10.9 µM]	3%	2%
Cc1ccc(OCc2nc(-c3ccccn3)no2)c(Br)c1	-69%	u	10µM*
COc1ccc(Cn2ccn(Cc3cccc(Cl)c3)c(=O)c2=O)cc1	-5%[10.9 µM]	u	-13%
CCOc1ccccc1N1CC(c2nc3ccccc3n2CCCOc2ccccc2OC)CC1=O (centres undefined)	-8%[10.9 µM]	-22%	-17%
NS(=O)(=O)c1cccc2cccnc12	-2%	-6%	16%
Cc1ccc(CNC(=O)CN2C(=O)C3(SCC(=O)N3c3ccc(F)c(F)c3)c3ccccc32)cc1 (centres undefined)	-12%[10.9 µM]	15%	1%
COc1cc(NC(=O)CCc2ccccc2)nc(OC)n1	-13%	2%	-6%
O=C(CCS(=O)(=O)c1nc(-c2cccs2)cc(C(F)(F)F)n1)Nc1cccc(O)c1	7%[10.9 µM]	13µM*	u
CN1C(=O)CSc2ccc(NC(=O)N3CCc4ccccc43)cc21	-45%	u	10µM*
CCCCN(c1ccccc1)c1ncnc2c1cnn2-c1ccc(Cl)cc1	-12%[10.9 µM]	-22%	-14%
CCN1CCc2nc(NC(=O)c3ccc4c(c3)OCCO4)sc2C1	-30%	u	u
c1ccc(-c2cccc(N3CC4(CCNCC4)C3)c2)cc1	x	u	-6%
Cc1cc(C)cc(NC(=O)Cn2nnc(C(=O)NCc3ccccc3Cl)c2N)c1	-11%[10.9 µM]	7.9µM*	u
CCN(C(=O)Cc1c(C(=O)O)c(C)cn1C)c1cccc(Cl)c1	21%[10.9 µM]	-15%	-2%
CCN(CC)CCNC(=O)CCn1c(=O)c2cccn2c2cccnc21	-11%[10.9 µM]	-8%	0%
SMILES	Imprint erasure	p53ts 39C kill	p53ts 32C tox
Cc1cc(=O)n2nc(N(C)CC(=O)NCc3ccc(Cl)cc3)sc2n1	-3%[10.9 µM]	0%	-7%
COc1cc(OC)c(NC(=O)Cn2cnc3nc4c(cc3c2=O)CCCC4)cc1Cl	9%[10.9 µM]	-7%	3%
Cc1cccc(-c2cc(NC(=O)COc3ccccc3F)n(-c3ccccc3)n2)c1	3%[10.9 µM]	-13%	-4%
CCC(C(=O)Nc1ccc(C(C)=O)cc1)n1c(C)c2cnn(-c3ccccc3)c(=O)c2c1C (centres undefined)	u	-14%	11%
O=C1c2ccccc2C(=O)c2c1ccc(O)c2O	-43%	-13%	-2%
Cc1ccc(NC(=O)CSc2nccn2Cc2ccc3c(c2)OCO3)c(C)c1	-1%[10.9 µM]	u	-4%
O=C(CSc1nccn1Cc1ccccc1)Nc1ccc2c(c1)OCCO2	20%[10.9 µM]	u	3%
